# Results: PubChem BioAssay AID485364 (National Center for Advancing Translational Sciences (NCATS), 2010)
# Screen size: about 360,000 compounds; about 11,000 (3.1%) were called active. Where a call stands in place of a potency, no number is given. About 4% were inconclusive and are not listed. Calls follow the shape of the dose curve; as a rule, active = well fitted inhibition curve with a large enough effect; inconclusive = small, poorly fitted or top-dose-only effect; inactive = no such curve, though single readings can be large or run the other way. Only a selection was taken, and actives are over-represented in it overall.
# Target: Schistosoma mansoni thioredoxin glutathione reductase (TGR) (UniProt Q962Y6)
# Assay: qHTS Assay for the Inhibitors of Schistosoma Mansoni Peroxiredoxins; also: nearly all actives have a fitted effect of over 60% in size
# Conditions: purified TGR, DTNB reduction, TNB absorbance 405 nm; series mostly up to 114 µM
# In short: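 First, TGR (20 nM dispensed) and NADPH were mixed with compound. Second, a 15 min room-temperature incubation followed. Third, further NADPH and then DTNB were added to start the reaction. Finally, TNB absorbance was monitored kinetically.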
# Potency is read from the fitted curve at half-maximal effect.
row,Structure (SMILES),Potency
1,CCS(=O)(=O)C1=NSC2=NC(=O)/C(=C\c3ccc(OS(=O)(=O)c4ccccc4)cc3)C(=N)N21,inactive
2,Cc1nnc(SCC(=O)NCc2ccccc2Cl)c2nn(-c3ccccc3)c(C)c12,inactive
3,CCOCCCNC(=O)c1c(NC(=O)Cc2coc3c(C)c(C)ccc23)sc2c1CCC2,inactive
4,CSc1ccc(C2c3c(oc4ccccc4c3=O)C(=O)N2CCCN2CCOCC2)cc1 (centres undefined),inactive
5,COc1ccccc1-c1nnc(SCC(N)=O)o1,inactive
6,CC(=O)c1ccc(S(=O)(=O)Nc2ccc(C(=O)NCC(c3ccccc3)N(C)C)cc2)cc1 (centres undefined),14.1 µM (active)
7,CC1CCCN(S(=O)(=O)c2ccc(-c3ccc(=O)[nH]n3)o2)C1 (centres undefined),28.2 µM (active)
8,COc1ccc(NC(=O)CSc2nccn2C2CCCC2)cc1OC,inactive
9,CCOC(=O)c1c(C)oc2nc(C)nc(N(CC(C)C)CC(C)C)c12,inactive
10,Cc1cccc(-n2ncc(Cl)c(Cl)c2=O)c1,28.2 µM (active)
11,CS/C(=C\[N+](=O)[O-])Nc1ccc(C)cc1,0.316 µM (active)
12,COc1cccc(C2C(C(=O)Nc3ccc(C)cc3C)=C(C)Nc3c(C(=O)Nc4ccccc4)cnn32)c1 (centres undefined),inactive
13,O=C(OCc1cc(Cl)ccc1OC(F)F)c1cccnc1,inactive
14,CCC(=O)Nc1ccccc1-c1nc2ccccc2n(CC(=O)Nc2ccc(C)c(C)c2)c1=O,inactive
15,COc1ccc(-c2nc3ccccc3c(=O)n2CCc2ccc(O)cc2)cc1,inactive
16,COc1ccccc1OCC(=O)OCc1cc(-c2ccco2)on1,56.2 µM (active)
17,CCOc1ccc(NC(=O)c2c(NCc3cccc(OC)c3OC)sc3c2CCC3)cc1,inactive
18,COc1ccc(N2C(=O)CC(Nc3ccc(F)cc3)C2=O)c([N+](=O)[O-])c1 (centres undefined),inactive
19,COc1cc(NC(=O)c2nc3ccccc3nc2C)cc(OC)c1OC,inactive
20,COc1ccc(CN2CCC(n3nccc3NC(=O)CCCc3ccccc3)CC2)cc1C,inactive
21,O=C(CCc1nc(CN2CCN(S(=O)(=O)c3ccc(Cl)cc3)CC2)no1)N1CCCCC1,inactive
22,Cc1ccccc1C(=O)N(Cc1ccc(N(C)C)cc1)CC1CCCO1 (centres undefined),inactive

row,Structure (SMILES),Potency
1,COc1ccccc1CNC(=O)c1ccc(CS(=O)c2ccccc2Cl)o1 (centres undefined),inactive
2,Cc1cc2c(cc1C)C(c1cccc(OC(C)C)c1)CC(=O)N2 (centres undefined),inactive
3,CCOC(=O)c1cc2c(=O)n3ccccc3nc2n(CC2CCCO2)c1=NC(=O)c1ccccc1F (centres undefined),inactive
4,O=C(NCc1ccccc1Cl)C(=O)NCC1CCCN1S(=O)(=O)c1cccs1 (centres undefined),inactive
5,Cn1c(COc2ccccc2C(C)(C)C)nc2ccccc21,inactive
6,O=S(=O)(NCCS(=O)(=O)N1CCN(c2ccccc2)CC1)c1ccc(Cl)cc1,inactive
7,CCN1CCCC1CNC(=O)c1cc2c(=O)n(C)c3ccccc3c2n1C (centres undefined),50.1 µM (active)
8,CCCCC12CN3CC(C)(CN(C1)C3c1ccc(O)c(OC)c1)C2=O (centres undefined),inactive
9,Cc1cccc(-n2c(O)c(/C=N/N3CCOCC3)c(=O)[nH]c2=S)c1,inactive
10,Cc1ccc(CSCC(=O)N(C)CC(=O)Nc2ccc(C)cc2)cc1,inactive
11,Cc1ccc(C(=O)Nc2ccc(OCc3cc(=O)n4c(C)csc4n3)cc2)cc1,inactive
12,Cc1c(-c2ccccc2)n[nH]c1C(=O)N=Nc1c(O)[nH]c2ccccc12,inactive
13,Cc1cc(C)cc(NC(=O)CSc2oc(-c3ccccc3)nc2S(=O)(=O)c2ccc(Cl)cc2)c1,inactive
14,CCN(CCCNC(=O)Cn1ncc2c3ccccc3n(C)c2c1=O)Cc1ccccc1,inactive
15,CC(NC(=O)CCc1cn(Cc2ccccc2Cl)c2ccccc12)c1ccccc1 (centres undefined),inactive
16,Cc1ccc(C(=O)OC2=CC(=O)CC(C)(C)C2)cc1,44.7 µM (active)
17,COc1ccc(NC2CC(=O)N(C)C2=O)cc1 (centres undefined),15.8 µM (active)
18,Cc1nc(SCC(=O)Nc2ccc(C(=O)O)cc2)n[nH]1,inactive
19,Cc1cccc(C(=O)N2c3nc(-c4ccco4)nn3C3(CCCCC3)[C@@H]3CCCC[C@@H]32)c1,35.5 µM (active)
20,O=C(CSc1ccccc1)Nc1ccc(C(=O)Nc2cccc(O)c2)cc1,inactive
21,CCn1cc(C(=O)N2CCN(c3cc(C)ccc3C)CC2)c(=O)c2cc(S(=O)(=O)N(C)C3CCCCC3)ccc21,inactive
22,CCN(CC)c1ccc(NS(=O)(=O)c2cc(-c3cc(C)no3)ccc2C)c(C)c1,inactive

row,Structure (SMILES),Potency
1,O=C(NC1CCCCCC1)c1cccnc1Sc1ccc(Cl)cc1,inactive
2,CCCOc1ccc(C2c3c(-c4ccccc4O)n[nH]c3C(=O)N2Cc2cccnc2)cc1 (centres undefined),inactive
3,CCN1C(=O)c2ccccc2Sc2ccc(NC(=O)Cc3ccc(OC)cc3)cc21,inactive
4,Cc1cc(C)nc(SC(C)C(=O)N/N=C/c2cccs2)n1 (centres undefined),inactive
5,CCOc1ccc(C(=O)/C=C/c2cn(CC(O)CN3CCCCCC3)c3ccccc23)cc1 (centres undefined),inactive
6,Cc1ccc(OCCSc2nc(-c3cccs3)nc3cc(=O)[nH]n23)cc1Cl,inactive
7,CCCN1CCN(CCCNC(=O)c2ccc3nc(Cc4ccccc4)oc3c2)CC1,inactive
8,O=C(O)c1cnn2c(C(F)(F)F)cc(-c3ccccc3)nc12,inactive
9,Cc1cccc(-c2nc(CS(=O)CC(=O)NC(C)CCc3ccccc3)c(C)o2)c1 (centres undefined),15.8 µM (active)
10,COc1ccc(Cc2nc3ccc(C(=O)NCc4ccc(OC)cc4OC)cc3o2)cc1,inactive
11,CCCCNC(=O)CSc1nc2cc3c(cc2c(=O)n1CCCCCC(=O)NCc1ccc2c(c1)OCO2)OCO3,inactive
12,CCN(C(=O)Cn1c(=O)nc(-c2ccccc2)c2cc(Cl)ccc21)c1cccc(C)c1,inactive
13,CC(C)c1ccc(OCC(=O)N(Cc2ccc(N(C)C)cc2)C2CCS(=O)(=O)C2)cc1 (centres undefined),inactive
14,CCOc1cc(C2c3c(-c4ccc(Br)cc4)n[nH]c3C(=O)N2c2ccc(Cl)cc2)ccc1O (centres undefined),inactive
15,COc1ccc(CCNC(=O)c2nn(C)c3c2CSc2ccccc2-3)cc1OC,inactive
16,COc1ccc2c(Sc3ccc(C)cc3)c(C(=O)NC(C)c3ccccc3)[nH]c2c1 (centres undefined),inactive
17,CC1CCN(S(=O)(=O)c2ccc3c(ccn3CCC(=O)NCc3ccc(N(C)C)cc3)c2)CC1,inactive
18,Cc1ccccc1CN1C[C@@H]2C[C@@H](c3cn(C)nc3-c3ccccc3)N3CCC[C@@]23C1=O,7.94 µM (active)
19,CCOC(=O)c1ccc(NC(=O)CCn2cnnn2)cc1,89.1 µM (active)
20,O=C(c1cc(-c2ccco2)nc2ccccc12)N(Cc1nnc(-c2ccc(Cl)cc2)o1)C1CC1,8.91 µM (active)
